Source: PubChem BioAssay
The list is not random: actives were taken first. Their share in the collection is about 7.9%.
HCMV inh – blocks human cytomegalovirus replication. HFF cells, HCMV-luciferase reporter, 72 h; stronger effect = lower value. activity change, negative = inhibition, % at 57.5 µM. actives 4.5% (n = 410,000); in the data active means activity change below about -60%; inconclusive means no clear call, values can overlap the other calls; inactive means above about -39%
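Inhibition of viral replication was scored as loss of reporter luminescence in HFFs infected with HCMV-luciferase (MOI 1 PFU/cell) for 72 h; compounds tested at 2 doses, normalized to buffer and Salinomycin controls.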
Marburg entry inh – Marburg virus entry inhibition | Marburg virus pseudotyped entry inhibition, cell reporter | Potency, µM (top dose mostly 37.8 µM), most hits filed as inhibitors | actives 1.8% (n = 300,000) | AID 540276; calls by dose curve; tested in HEK293 cells
FMDV inh – blocks foot and mouth disease virus. actives 1.2% (n = 410,000). FMDV antiviral cell-based qHTS. Potency, µM (top dose mostly 57.9 µM), usual class: inhibitors. AID 1159524; calls by dose curve; tested in HEK293T cells; further: read-out not given here; nearly all actives have a fitted effect of over 45% in size
Lassa entry inh – inhibitors of Lassa virus binding or cell entry; AID 540256; actives 1.2% (n = 300,000); Potency, µM (titrated, usually from 37.9 µM), most hits filed as inhibitors; Lassa virus pseudotype entry inhibition, cell reporter; calls by dose curve; tested in HEK293 cells; further: nearly all actives have a fitted effect of over 50% in size
HCV inhibitor – blocks hepatitis C virus. Huh7.5.1 HCVcc-Cre infection, luciferase reporter, 44 h. Potency, µM (top dose mostly 41.8 µM), hits mostly inhibitors. actives 3.4% (n = 340,000). AID 651820; active means well fitted inhibition curve with a large enough effect; inconclusive means small, poorly fitted or top-dose-only effect, or another doubt; inactive means no such curve, though single readings can be large or run the other way
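Cells seeded at 1,000/well and cultured 4 h, then compounds added followed by HCVcc-Cre virus (~0.5 moi). After 44 h further culture, luciferase substrate was added, plates held 15 min at room temperature, and luminescence read for 15 sec.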
Hits are given with their value; ! = repeats disagree.

For CC(=O)c1ccc(NC(=O)Nc2ccc3snnc3c2)cc1 the results were HCMV inh inactive, Marburg entry inh inactive, FMDV inh inactive and Lassa entry inh inconclusive.
O=C(Nc1ccc(N2CCCCC2)cc1)c1ccc2c(c1)OCCO2 was read as HCMV inh -91, Marburg entry inh inconclusive, FMDV inh inactive, Lassa entry inh inconclusive and HCV inhibitor inconclusive.
For CS(=O)(=O)N1CCc2cc(C(=O)Nc3ccc(COCC(F)(F)F)cc3)ccc21 the results were HCMV inh inconclusive, FMDV inh inconclusive and HCV inhibitor 11µM.
`Cc1nc2ccccc2cc1OCc1ccc(Cl)cc1` gave HCMV inh -75.4, Marburg entry inh inconclusive, FMDV inh inconclusive, Lassa entry inh inactive and HCV inhibitor 7.08µM.
Screening Cc1cc(C)cc(-n2c(SCC(=O)Nc3cccc(F)c3)nc3c([nH]c4ccccc43)c2=O)c1 returned HCMV inh inactive, FMDV inh inconclusive and Lassa entry inh inactive.
Screening Cc1ccc([C@H]2C(C(=O)O)=CC[C@@H](c3ccc4c(c3)OCO4)N2S(=O)(=O)c2ccc(C)cc2)cc1 returned HCMV inh inactive, FMDV inh inactive and HCV inhibitor inactive.
`NC(=O)NC1CCCc2c1[nH]c1ccc(Cl)cc21` (stereo not drawn) gave HCMV inh inactive, Marburg entry inh inactive, FMDV inh inactive and HCV inhibitor 6.3µM.
COc1ccc(CCNC(=O)CCc2c(C)nc3c(c(C)nn3-c3ccc(C)c(C)c3)c2C)cc1OC was read as HCMV inh inactive, Marburg entry inh inactive, FMDV inh inconclusive and Lassa entry inh inconclusive.
For COc1ccc(CCNC(=O)c2cc3c(=O)n4ccccc4nc3n(CCN3CCOCC3)c2=N)cc1 the results were HCMV inh inactive, Marburg entry inh 2.82µM, FMDV inh inactive, Lassa entry inh inconclusive and HCV inhibitor inconclusive.
`O=C(Cn1ncn2cccc2c1=O)N1CCCCC1` gave HCMV inh inactive, Marburg entry inh inactive, FMDV inh inactive, Lassa entry inh inactive and HCV inhibitor inactive.
Screening CCC[C@H]1[C@@H](NS(=O)(=O)c2cn(C)cn2)CC[C@@]23CCCN2C(=O)CCC[C@@H]13 returned HCMV inh inactive.
For O=C(CSc1nc(CCC2CCCC2)nc2ccccc12)NCc1ccc2c(c1)OCO2 the results were HCMV inh inconclusive, Marburg entry inh 13µM, FMDV inh inactive, Lassa entry inh inconclusive and HCV inhibitor inconclusive.
Screening Oc1ccccc1-c1cc(-c2cccc(F)c2)n[nH]1 returned HCMV inh inactive, Marburg entry inh inactive, FMDV inh inactive, Lassa entry inh inconclusive and HCV inhibitor inconclusive.
`COC(=O)Cn1cc(C(=O)OC)cc(Br)c1=O` gave HCMV inh inactive, Marburg entry inh inactive, FMDV inh inactive, Lassa entry inh inactive and HCV inhibitor inactive.
Screening CCOC(=O)c1c(C)oc2c1c(C(c1cccnc1)N1CCN(C)CC1)c(O)c1ccccc12 (stereo not drawn) returned Marburg entry inh inactive and HCV inhibitor 11µM.
For CC(C)(CN1CCOCC1)NS(=O)(=O)c1ccccc1 the results were HCMV inh inactive, Marburg entry inh inactive, FMDV inh inactive, Lassa entry inh inactive and HCV inhibitor inactive.
CCOc1ccccc1N(CC(=O)Nc1cc(OC)ccc1OC)S(C)(=O)=O was read as HCMV inh inactive, Marburg entry inh inactive, FMDV inh inactive, Lassa entry inh inactive and HCV inhibitor inactive.
`CN1CCN(C(=O)c2ccccc2NC(=O)c2ccccc2)CC1` gave HCMV inh inconclusive, Marburg entry inh inactive, FMDV inh inactive, Lassa entry inh inconclusive and HCV inhibitor inactive.
CCOc1ccc(NC2=CC(=O)C(=O)c3ccccc32)cc1 was read as HCMV inh inconclusive, Marburg entry inh inconclusive, FMDV inh inactive, Lassa entry inh inconclusive and HCV inhibitor inconclusive.
CCCCOC(=O)Nc1ccc(N2CCCCC2)cc1 was read as HCMV inh inactive, Marburg entry inh inconclusive, FMDV inh inactive, Lassa entry inh 8.9µM and HCV inhibitor inactive.
`Cc1cnc(C(=O)Nc2ccccc2-c2ccc(C)o2)cn1` gave HCMV inh inactive, Marburg entry inh inactive, FMDV inh inactive, Lassa entry inh inconclusive and HCV inhibitor 7.9µM.
CN(Cc1ccccc1)C(=O)NC1CCCCC1 was read as HCMV inh inactive, Marburg entry inh inactive, FMDV inh inactive, Lassa entry inh inactive and HCV inhibitor inactive.
Screening O=C(c1ccccc1)N1CCOC(O)(c2ccccc2)C1c1ccccc1 (stereo not drawn) returned HCMV inh -61.1, Marburg entry inh inactive, FMDV inh inactive, Lassa entry inh inactive and HCV inhibitor inactive.
Screening C=CC[n+]1ccc(/C=C2\C=Cc3cc(C)ccc3N2CC)c2ccccc21 returned FMDV inh 35µM and HCV inhibitor 2.5µM.
CN(C)c1ccc(/C=C/C=C2/C(=O)NC(=O)N(c3ccccc3)C2=O)cc1 was read as HCMV inh -112.6, Marburg entry inh inconclusive, FMDV inh 20µM, Lassa entry inh inconclusive and HCV inhibitor inconclusive.
CC(C)(C)OC(=O)N1CCCC(C(=O)Nc2ccc(C(=O)N3CCOCC3)cc2)C1 (stereo not drawn) was read as HCMV inh inactive, FMDV inh inactive and HCV inhibitor inactive.
For Cc1cc(N2CCN(C)CC2)nc2ccc(NC(=O)c3ccc4c(c3)OCO4)cc12 the results were HCMV inh inactive, Marburg entry inh 4.1µM, FMDV inh inactive, Lassa entry inh 16µM and HCV inhibitor 10µM.
For C#Cc1ccc(NC(=O)C2(C)CCN2C(=O)C/C=C/c2ccccc2)cc1 (stereo not drawn) the results were HCMV inh inactive and FMDV inh inactive.
COc1ccc(CCNC(=O)c2cnn(-c3nccc(-c4ccco4)n3)c2C)cc1 was read as FMDV inh inactive.
`COc1ccc(C(=O)Nc2nnc(SCc3cc(=O)c4cccc(F)c4[nH]3)s2)cc1` gave HCMV inh inactive, FMDV inh inactive and Lassa entry inh inconclusive.
`Cc1nc2ccccc2c2oc(C(=O)NC3CC3)cc12` gave HCMV inh inactive, FMDV inh inactive and HCV inhibitor inactive.
Screening CCCOc1ccc(CNC(=O)CCCn2ncn3c(cc4sc(CC)cc43)c2=O)cc1 returned HCMV inh inactive, Marburg entry inh inconclusive and FMDV inh inactive.
For O=C(Nc1ccc(Cc2ccncc2)cc1)c1ccc(S(=O)(=O)N2CCOCC2)cc1 the results were HCMV inh -73, Marburg entry inh inconclusive, FMDV inh 18µM, Lassa entry inh inconclusive and HCV inhibitor inconclusive.
Screening CC(C)c1ccc(S(=O)(=O)N2CCN(C(=O)C3CCCCC3)CC2)cc1 returned HCMV inh inactive, FMDV inh inactive and HCV inhibitor inactive.
Screening CCOc1ccc2nc(SCC(=O)NC3CCCCC3)[nH]c2c1 returned HCMV inh inconclusive, Marburg entry inh 10µM, FMDV inh inactive, Lassa entry inh inactive and HCV inhibitor inactive.
For O=C(O)c1ccc(-c2ccccc2C(F)(F)F)o1 the results were HCMV inh inactive, Marburg entry inh inactive, FMDV inh inactive, Lassa entry inh inactive and HCV inhibitor inactive.
